# D2 ag-1 = activates the human D2 dopamine receptor; P14416; HEK293 T-REx D2 cells, calcium flux agonist mode; activation, % at 2 µM; 340,000 tested, 0.53% active; AID 485358;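 active = activation over 3 SD above normal in the single-dose calcium agonist read, cut at about 30% in these data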; also: 0% is about no effect
# Target sequence (P14416 whole entry, looked up): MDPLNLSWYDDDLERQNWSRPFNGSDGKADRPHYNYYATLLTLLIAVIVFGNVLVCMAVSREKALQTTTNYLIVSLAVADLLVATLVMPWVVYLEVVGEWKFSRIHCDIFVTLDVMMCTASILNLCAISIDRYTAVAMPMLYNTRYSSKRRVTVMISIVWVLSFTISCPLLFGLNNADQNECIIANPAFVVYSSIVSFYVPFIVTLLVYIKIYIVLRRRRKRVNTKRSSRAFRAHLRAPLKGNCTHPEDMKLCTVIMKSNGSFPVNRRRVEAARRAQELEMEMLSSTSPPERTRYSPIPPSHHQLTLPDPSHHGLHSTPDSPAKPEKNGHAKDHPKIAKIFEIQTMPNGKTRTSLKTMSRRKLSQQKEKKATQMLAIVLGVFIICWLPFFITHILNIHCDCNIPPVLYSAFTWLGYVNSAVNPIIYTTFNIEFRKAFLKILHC
#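 Tetracycline-induced HEK293 Trex cells with D2 receptor force-coupled to calcium signaling, plated overnight at 30 C and loaded with no-wash calcium dye. Calcium flux read kinetically for 180 s after compound addition; responses flag agonists.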
# D2 PAM-1 = D2 dopamine receptor (human) potentiation. P14416. HEK293 T-REx D2, calcium flux, EC20 dopamine potentiation. potentiation, % at 10 µM. 340,000 tested, 0.34% active. AID 485347;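 active = potentiation over 3 SD above the plate norm, cut at about 30% in these data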; also: 0% is about no effect
#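 Tetracycline-induced HEK293 T-REx cells force-coupled to calcium signalling expressed D2; compounds were pin-added after a 10 s baseline, read kinetically 180 s, then an EC20 dopamine challenge followed with a further 180 s calcium read.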
# D2 antag = antagonists of human D2 dopamine receptor; P14416; HEK293 TREx D2 cells, calcium flux, dopamine EC80; inhibition, % at 10 µM; 340,000 tested, 2% active; AID 485344; in the data active = inhibition above about 30%; inactive = below that, where a call was filed; also: 0% is about no effect
#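 Calcium mobilization kinetics were recorded at 1 s intervals in tetracycline-induced HEK293 T-REx D2 cells, first for 180 s after compound addition and then 180 s after EC80 dopamine.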
# D2 PAM-2 = potentiates the human D2 dopamine receptor allosterically | P14416 | DiscoveRx D2 beta-arrestin cells, luminescence, 90 min; 100% = 57 uM dopamine signal | potentiation, % (no concentration beside the values) | 360,000 tested, 0.23% active; in the data active = potentiation above about 50%
#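 D2 cells co-treated with compound plus 50 nM dopamine (EC20) for 90 min at 37 deg C to detect potentiation. Beta-arrestin recruitment was read as enzyme-fragment luminescence after 1 h at ambient temperature. Full response was set by 57 uM dopamine.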
# D2 ag-2 = human D2 receptor agonism in beta-arrestin assay; P14416; DiscoveRx PathHunter D2 beta-arrestin, luminescence, 90 min; 100% = 57 uM dopamine signal; activation, % (concentration not given with the values); 360,000 tested, 0.084% active; in the data active = activation above about 40%
#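 DiscoveRx PathHunter D2 beta-arrestin cells (2,100/well) attached overnight, then compound-stimulated 90 min at 37 C in HBSS/10 mM HEPES/0.1% Tween-20 buffer; beta-galactosidase complementation read by luminescence after 1 h at ambient temperature. Dopamine 57 uM final (EC100) as control.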
# Starred values were filed as active, the others as inactive; ? = inconclusive; . = no result shown. The list is not random: actives were taken first. Their share in the collection is about 2.4%.
SMILES,D2 ag-1,D2 PAM-1,D2 antag,D2 PAM-2,D2 ag-2
CCn1c(C)cc(C(=O)CSc2nnnn2C2CCCC2)c1C,0,-4,30*,-16,-1
CCN(CC)S(=O)(=O)c1ccc(C(=O)OCn2c(SC)nnc(C)c2=O)cc1,0,-5,35*,7,7
ONC(=Nc1ccccc1)c1ccc(Cl)cc1,-1,7,23,7,1
O=C(O)c1cccc(CN2C(=O)c3ccccc3C2=O)c1,0,2,-17,-4,-3
Cc1cccc(/C(N)=N/OC(=O)c2cccs2)c1,.,.,.,112*,?
Cc1ccc(C)c(N2CCN(CC3CCCCC3)CC2)c1,-1,-21,62*,-20,3
COc1cccc(Cn2cnc3c(N)c(C)c(C)cc32)c1,2,-2,-8,-1,-2
COc1ccccc1C(=O)Nc1ccnn1C1CCN(Cc2csc(C(C)=O)c2)CC1,1,-1,32*,-28,-2
COc1cccc(N2CCN(C(=O)c3cc4c(=O)oc5ccc(C)cc5c4s3)CC2)c1,0,-4,.,.,.
O=C(CN1C(=O)c2ccccc2C1=O)NCCc1c[nH]c2ccccc12,0,6,-1,-4,-1
N#Cc1c(F)cccc1N1CCN(Cc2ccc3c(c2)OCO3)CC1,7,-35,85*,-19,-4
COC(=O)c1cccc(NC(=O)CCc2cc(OC)c(OC)c(OC)c2)c1,-1,0,-7,7,-1
Cn1cc(S(=O)(=O)N2CCCCCC2)cc1C(=O)NCc1ccc(F)cc1,-1,3,.,.,.
CCC1(c2ccc(F)cc2)NC(=O)N(CC(=O)c2ccc[nH]2)C1=O (centres undefined),1,.,30*,-13,-3
CC1CN(C(=O)CCC(=O)NCCCN2CCN(Cc3ccccc3)CC2)c2cc(Cl)ccc2O1 (centres undefined),1,-32,37*,-34,-12
CC1=CS/C(=C(/C#N)C(=O)NCc2ccco2)N1c1ccccc1,0,0,31*,-7,-5
O=C(COC(=O)c1cc(-c2cccs2)nn1-c1ccccc1)Nc1ccc(Cl)c([N+](=O)[O-])c1,15,-3,44*,-7,-1
CSc1ccccc1NC(=O)Nc1cccc(Cl)c1,1,-20,36*,-11,-1
Cn1cccc1C(=O)OCC(=O)N1CC(=O)Nc2ccccc21,2,2,34*,-22,-4
Cc1cc2c(cc1S(=O)(=O)Nc1cccc(F)c1)n(C)c(=O)c(=O)n2C,-1,3,-5,2,-1
Cc1cc(C)c(C)c(OCCOCCN2CCN(C)CC2)c1,-1,3,-12,-23,-5
COc1ccccc1C(=O)Nc1ccc(N2CCN(Cc3ccccc3)CC2)cc1,4,5,-8,-19,0
CCOC(=O)C1=C(CN2CCN(C(=O)c3ccco3)CC2)NC(=O)NC1c1ccc(C)cc1 (centres undefined),2,1,37*,-12,2
C=CCN1C(=O)C(CC(=O)O)SC1=Nc1cccc([N+](=O)[O-])c1 (centres undefined),0,10,-14,-8,-4
CCCN1CCN(CCCNC(=O)C2CCCN(c3nc4ccc(OCC)cc4s3)C2)CC1 (centres undefined),.,.,.,-4,-1
COc1ccccc1N1C(=O)CC(c2ccccc2)CC1=O,2,12,5,-13,-4
O=C(COc1ccc(/C=N/NC(=O)c2ccncc2)cc1)Nc1ccc([N+](=O)[O-])cc1,-3,.,42*,-3,-2
CCC1ON(c2ccccc2)C2c3nc4ccccc4n3CC12 (centres undefined),0,15,36*,-8,0
CCOCC(=O)Nc1ccc(OCc2ccccc2)cc1,0,1,1,-1,-7
CC(CNc1ccccc1O)C(=O)O (centres undefined),0,5,-1,68*,?
